Results on 39 molecules are retold here after the supplement of paper PMC13380429.

SMILES strings stand for the structures.

One assay has as its system Vero E6 infected with SARS-CoV-2. Briefly: inhibition of SARS-CoV-2 cytopathic effect; higher = more antiviral protection, active = above 15. As to conditions: 8.33 nM; 48 h.
Consider `COC(=O)CCc1ccc(OCC(O)CNC(C)C)cc1` (centres undefined) [esmolol], for which the “inhibition of SARS-CoV-2 cytopathic effect” value (shortened to “inhibition”) is 0.64% (inactive).

Take `Cc1c(NC(=O)c2cc3c(s2)CCCC3)cccc1-c1cn(C)c(=O)c(Nc2ccc(C3C(=O)N(C)CCN3C)cc2)n1` (stereo in doubt): the “inhibition” value was -3.85% (inactive).

Take `C[C@@H]1CN(Cc2ccc(F)cc2)[C@@H](C)CN1C(=O)c1cc2c(C(=O)C(=O)N(C)C)cn(C)c2cc1Cl` [talmapimod]: the “inhibition” value was -0.66% (inactive).

As to `Cc1cc2sc(NC(=O)Cc3ccccc3)nc2cc1Cl`, the “inhibition” value is 2.12% (inactive).

For the molecule `NC(=O)[C@@H](CC1CC1)[C@@H](CCC(F)(F)F)C(=O)N[C@H]1N=C(c2ccccc2)c2cccc(F)c2NC1=O`, the “inhibition” value is -1.04% (inactive).

As for `CS(=O)(=O)Oc1ccc2c(NC(N)=O)c(C(=O)c3ccc(Cl)cc3Cl)oc2c1` [lirimilast], the “inhibition” value is -9.08% (inactive).

For `NC(=O)c1cccc(N)c1` [3-amino-benzamide], the “inhibition” value is -0.97% (inactive).

As to `Fc1ccc(C(c2ccc(F)cc2)N2CCN(C/C=C/c3ccccc3)CC2)cc1` [flunarizine], the “inhibition” value was -0.01% (inactive).

On to `CC(C)NCC(O)COc1cccc2[nH]ccc12` (centres undefined) [pindolol], for which the “inhibition” value is 0.875% (inactive).

Regarding `CN1C/C=C/CCOc2cccc(c2)-c2ccnc(n2)Nc2cccc(c2)C1`, the “inhibition” value was 0.11% (inactive).

Regarding `CCC[C@H](N[C@@H](C)C(=O)N1[C@H](C(=O)O)C[C@@H]2CCCC[C@@H]21)C(=O)OCC` [perindopril], the “inhibition” value is 1.32% (inactive).

For `O=C1[C@H]2CCCC[C@H]2C(=O)N1CCCCN1CCN(c2nsc3ccccc23)CC1` [perospirone], the “inhibition” value was 3.93% (inactive).

As to `Nc1nc(=O)c2c([nH]1)NCC(CNc1ccc(C(=O)N[C@@H](CCC(=O)O)C(=O)O)cc1)N2C=O` (some centres undefined) [leucovorin], the “inhibition” value was -3.52% (inactive).

Take `N[C@H](CO)C(=O)O` [D-serine]: the “inhibition” value is 1.46% (inactive).

Take `CC(C)[C@H](N)C(=O)OCCOCn1cnc2c(=O)nc(N)[nH]c21` [valaciclovir]: the “inhibition” value is 0.27% (inactive).

On to `NCC1OC(C23CC4CC(CC(C4)C2)C3)Cc2c1ccc(O)c2O` (centres undefined), for which the “inhibition” value is 0.56% (inactive).

As for `C#CCN(C)[C@H](C)Cc1ccccc1` [selegiline], the “inhibition” value is -1.21% (inactive).

On to `O=C(Nc1nc(-c2cc(Cl)cs2)c(N2CCN(C3CCCCC3)CC2)s1)c1cnc(N2CCC(C(=O)O)CC2)c(Cl)c1` [avatrombopag], for which the “inhibition” value is 0.14% (inactive).

As to `CC(=C(CCO)SSCC1CCCO1)N(C=O)Cc1cnc(C)nc1N` (stereo in doubt) [fursultiamine], the “inhibition” value was 0.44% (inactive).

Take `O=c1[nH]c2ccccc2n1C1CCN(CCOc2ccccc2)CC1` [oxiperomide]: the “inhibition” value is -1.1% (inactive).

For the molecule `Cc1coc2c1C(=O)C(=O)c1c-2ccc2c1CCCC2(C)C` [tanshinone-IIA], the “inhibition” value was 2.92% (inactive).

On to `CNC(=O)Oc1cccc2ccccc12` [carbaril], for which the “inhibition” value was -0.59% (inactive).

Consider `CC(=O)NO` [acetohydroxamic-acid], for which the “inhibition” value is 3.09% (inactive).

Regarding `COc1cc(OC)c(C(=O)CCCCN2CCC3(CC2)NC(=O)NC3=O)cc1NS(=O)(=O)c1ccc(C(F)(F)F)cc1`, the “inhibition” value is 0.2% (inactive).

For the molecule `Nc1nc(O)c2nc(Br)n([C@@H]3O[C@@H]4COP(=O)(O)O[C@H]4[C@H]3O)c2n1` [8-bromo-cGMP], the “inhibition” value was 2.94% (inactive).

Still in this assay, the particulars now being: 100 nM; 48 h.
With `Oc1ccc2c3c1O[C@H]1[C@@H](O)CC[C@@]4(O)[C@@H](C2)N(CC2CCC2)CC[C@]314` [nalbuphine], the “inhibition” value is 0.27% (inactive).

Take `O=C(O)[C@H](O)c1ccccc1` [mandelic-acid]: the “inhibition” value is 3.65% (inactive).

With `CSc1ccccc1OCC(O)CNC(C)C` (centres undefined) [tiprenolol], the “inhibition” value was -1.94% (inactive).

`Nc1n[n+]([O-])c2ccccc2[n+]1[O-]` [tirapazamine]: the “inhibition” value is 2.11% (inactive).

For the molecule `Cc1cccc(NC(=O)CN2CCC(c3ccccn3)CC2)c1`, the “inhibition” value was -0.12% (inactive).

In the case of `CC[N+](CC)(CC)CCC(O)(c1ccccc1)C1CCCCC1` (centres undefined) [tridihexethyl], the “inhibition” value was -0.23% (inactive).

As to `C=CC(=O)Nc1ccc2ncnc(Nc3ccc(OCc4cccc(F)c4)c(Cl)c3)c2c1`, the “inhibition” value was -0.97% (inactive).

Turning to `CC(=O)N(C)c1cc(-c2ccnc3c(C(=O)c4cccs4)cnn23)ccc1F` [lorediplon], the “inhibition” value is 1.97% (inactive).

Regarding `CO/N=C(\C(=O)N[C@@H]1C(=O)N2C(C(=O)OCOC(=O)C(C)(C)C)=C(/C=C\c3scnc3C)CS[C@H]12)c1csc(N)n1` [cefditoren-pivoxil], the “inhibition” value was -2.07% (inactive).

Take `O=C(CC12CC3CC(CC(C3)C1)C2)Nc1cccc2nc(NCCNCCO)ccc12`: the “inhibition” value was 0.57% (inactive).

For `Nc1[nH]cnc2ncnc1-2` [adenine], the “inhibition” value was 3.06% (inactive).

For the molecule `COc1ccc2cccc(N3CCN(CCNC(=O)c4ccc(F)cc4)CC3)c2c1`, the “inhibition” value is 0.77% (inactive).

Take `CC(C)(C)NC[C@H](O)c1ccc(O)cc1Cl` [meluadrine]: the “inhibition” value is 1.61% (inactive).

Take `CCOc1ccc2nc3cc(N)ccc3c(N)c2c1` [ethacridine-lactate-monohydrate]: the “inhibition” value was 0.77% (inactive).

As to `COC(=O)CCc1ccc(OCC(O)CNC(C)C)cc1` (centres undefined) [esmolol], the “inhibition” value was -0.39% (inactive).

With `Cc1c(NC(=O)c2cc3c(s2)CCCC3)cccc1-c1cn(C)c(=O)c(Nc2ccc(C3C(=O)N(C)CCN3C)cc2)n1` (stereo in doubt), the “inhibition” value was 3.38% (inactive).

In the case of `C[C@@H]1CN(Cc2ccc(F)cc2)[C@@H](C)CN1C(=O)c1cc2c(C(=O)C(=O)N(C)C)cn(C)c2cc1Cl` [talmapimod], the “inhibition” value is -2.57% (inactive).

Turning to `Cc1cc2sc(NC(=O)Cc3ccccc3)nc2cc1Cl`, the “inhibition” value is 2.19% (inactive).

With `NC(=O)[C@@H](CC1CC1)[C@@H](CCC(F)(F)F)C(=O)N[C@H]1N=C(c2ccccc2)c2cccc(F)c2NC1=O`, the “inhibition” value was -3.47% (inactive).

Turning to `CS(=O)(=O)Oc1ccc2c(NC(N)=O)c(C(=O)c3ccc(Cl)cc3Cl)oc2c1` [lirimilast], the “inhibition” value is -8.83% (inactive).

`NC(=O)c1cccc(N)c1` [3-amino-benzamide]: the “inhibition” value was -0.7% (inactive).

Take `Fc1ccc(C(c2ccc(F)cc2)N2CCN(C/C=C/c3ccccc3)CC2)cc1` [flunarizine]: the “inhibition” value is -1.97% (inactive).

Take `CC(C)NCC(O)COc1cccc2[nH]ccc12` (centres undefined) [pindolol]: the “inhibition” value was 0.95% (inactive).

Regarding `CN1C/C=C/CCOc2cccc(c2)-c2ccnc(n2)Nc2cccc(c2)C1`, the “inhibition” value is 0.3% (inactive).

As for `CCC[C@H](N[C@@H](C)C(=O)N1[C@H](C(=O)O)C[C@@H]2CCCC[C@@H]21)C(=O)OCC` [perindopril], the “inhibition” value is -0.77% (inactive).

As to `O=C1[C@H]2CCCC[C@H]2C(=O)N1CCCCN1CCN(c2nsc3ccccc23)CC1` [perospirone], the “inhibition” value was 3.52% (inactive).

Take `Nc1nc(=O)c2c([nH]1)NCC(CNc1ccc(C(=O)N[C@@H](CCC(=O)O)C(=O)O)cc1)N2C=O` (some centres undefined) [leucovorin]: the “inhibition” value was -0.89% (inactive).

In the case of `N[C@H](CO)C(=O)O` [D-serine], the “inhibition” value is -1.84% (inactive).

As for `CC(C)[C@H](N)C(=O)OCCOCn1cnc2c(=O)nc(N)[nH]c21` [valaciclovir], the “inhibition” value is 1.58% (inactive).

Take `NCC1OC(C23CC4CC(CC(C4)C2)C3)Cc2c1ccc(O)c2O` (centres undefined): the “inhibition” value is 2.31% (inactive).

Turning to `C#CCN(C)[C@H](C)Cc1ccccc1` [selegiline], the “inhibition” value was 1.02% (inactive).

As for `O=C(Nc1nc(-c2cc(Cl)cs2)c(N2CCN(C3CCCCC3)CC2)s1)c1cnc(N2CCC(C(=O)O)CC2)c(Cl)c1` [avatrombopag], the “inhibition” value is 0.09% (inactive).

Turning to `CC(=C(CCO)SSCC1CCCO1)N(C=O)Cc1cnc(C)nc1N` (stereo in doubt) [fursultiamine], the “inhibition” value was 2.45% (inactive).

Regarding `O=c1[nH]c2ccccc2n1C1CCN(CCOc2ccccc2)CC1` [oxiperomide], the “inhibition” value is -2.1% (inactive).

On to `Cc1coc2c1C(=O)C(=O)c1c-2ccc2c1CCCC2(C)C` [tanshinone-IIA], for which the “inhibition” value is 0.8% (inactive).

With `CNC(=O)Oc1cccc2ccccc12` [carbaril], the “inhibition” value is 0.05% (inactive).

As to `CC(=O)NO` [acetohydroxamic-acid], the “inhibition” value is -3.04% (inactive).

As for `COc1cc(OC)c(C(=O)CCCCN2CCC3(CC2)NC(=O)NC3=O)cc1NS(=O)(=O)c1ccc(C(F)(F)F)cc1`, the “inhibition” value is -0.19% (inactive).

`Nc1nc(O)c2nc(Br)n([C@@H]3O[C@@H]4COP(=O)(O)O[C@H]4[C@H]3O)c2n1` [8-bromo-cGMP]: the “inhibition” value is 2.06% (inactive).
